Bioassay records from PubChem.
Hits are enriched below; roughly 0.92% of the tested compounds scored in any of these assays.
NS1 function inh – blocks influenza NS1 protein function. Potency, µM (doses to about 46.1 µM), for inactives: top-dose activity, positive = more growth. 0.4% of 270,000 active; calls by dose curve; also: actives are rising curves; nearly all actives have a fitted effect of over 50% in size
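Recovery from NS1-induced slow growth read by OD600 in budding yeast switched to galactose assay medium (pH 6.0, -URA) at 1:100 dilution. Compound 23 nl per well; the matching strain lacking NS1 serves as control.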
Tb PYK inh – T. brucei pyruvate kinase inhibition | 0.12% of 410,000 active | TbPYK enzyme, Kinase-Glo Plus ATP luminescence, 45 min | Potency, µM (highest dose often 76.8 µM), without a hit: at the top dose activity, negative = inhibition, usual class: inhibitors | Q57TT1; also: % is scaled to controls: 0 for no effect and ±100 for the full control effect; nearly all actives have a fitted effect of over 50% in size
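T. brucei PYK with substrate was exposed to pin-transferred compounds across a concentration series, then started with 130 uM ADP (final). After 45 min at room temperature, Kinase-Glo Plus luminescence was read, normalized and curve-fitted.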
LmPK inh – blocks Leishmania mexicana pyruvate kinase activity. Q27686. purified LmPK, Kinase-Glo ATP luminescence, 1 h. Potency, µM (highest dose often 57.5 µM), for inactives: top-dose activity change, negative = inhibition, actives largely listed as inhibitors. 0.37% of 290,000 active; also: % is scaled to controls: 0 for no effect and ±100 for the full control effect
Target sequence (Q27686 whole entry, looked up): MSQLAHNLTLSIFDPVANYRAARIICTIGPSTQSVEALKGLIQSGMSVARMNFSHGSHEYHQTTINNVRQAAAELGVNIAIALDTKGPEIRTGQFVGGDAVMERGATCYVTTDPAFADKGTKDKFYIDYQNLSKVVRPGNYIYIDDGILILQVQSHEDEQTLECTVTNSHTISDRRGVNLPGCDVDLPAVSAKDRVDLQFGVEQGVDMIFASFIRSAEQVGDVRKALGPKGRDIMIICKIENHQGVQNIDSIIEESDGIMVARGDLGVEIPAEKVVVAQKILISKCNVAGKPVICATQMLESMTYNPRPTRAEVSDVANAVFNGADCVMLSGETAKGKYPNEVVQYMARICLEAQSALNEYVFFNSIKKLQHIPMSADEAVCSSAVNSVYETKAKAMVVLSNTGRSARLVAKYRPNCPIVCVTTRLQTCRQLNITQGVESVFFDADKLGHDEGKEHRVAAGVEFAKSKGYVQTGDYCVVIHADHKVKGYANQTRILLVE
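Kinase-Glo luminescence read after 1 h RT reaction of 0.1 nM LmPK with 0.5 mM PEP and 0.1 mM ADP. Activity scaled between uninhibited and enzyme-free controls.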
RE007 growth inh – less growth of the S. pombe RE007 Vpr strain. S. pombe RE007 Vpr strain, BacTiter-Glo ATP luminescence, 24 h. Potency, µM (highest dose often 92.2 µM), for inactives: top-dose activity change, negative = less growth, most hits filed as inhibitors. 0.21% of 360,000 active; active = well fitted falling curve with a large enough effect; inconclusive = small, poorly fitted or top-dose-only effect; inactive = no such curve, though single readings can be large or run the other way; also: % is scaled to controls: 0 for no effect and ±100 for the full control effect; nearly all actives have a fitted effect of over 50% in size
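Fission yeast RE007 carrying one integrated HIV-1 vpr copy, seeded at OD 0.01 in PMG+AL medium with 23 nL pinned compound. Grown 24 h at 30 degrees; viability read by BacTiter-Glo luminescence after 5 min.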
AMA1 RON2 block – disrupts binding of P. falciparum AMA1 to RON2 | 0.2% of 360,000 active | AID 720542 | Potency, µM (highest dose often 58.2 µM), inactives show at the top dose activity change, negative = inhibition, most hits filed as inhibitors | AlphaScreen AMA1-biotinylated RON2 peptide binding;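 also: 0% = vehicle wells and -100% = peptide control; nearly all actives have a fitted effect of over 45% in size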
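AMA1 (3D7) with his tag at 25 nM final met compounds first, then biotinylated RON2 peptide at 25 nM; detection used donor plus acceptor beads, 10 µg/mL apiece, read by AlphaScreen after 30 min at room temperature.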
* = called active by the depositor; u = inconclusive; x = no result shown; [ ] = another dose, or the depositor's remark. Unless noted, calls follow the shape of the dose curve; as a rule, active = well fitted curve in the direction sought with a large enough effect; inconclusive = small, poorly fitted or top-dose-only effect, or another doubt; inactive = no such curve, though single readings can be large; an effect the other way counts as inactive or inconclusive. Potency is read from the fitted curve at half-maximal effect.

SMILES	NS1 function inh	Tb PYK inh	LmPK inh	RE007 growth inh	AMA1 RON2 block
O=S(=O)(Nc1cccc(-c2ccc(N3CCCCCC3)nn2)c1)c1ccc(F)cc1	8%	3%	8%	21%	-9%
CC1(C(=O)O)CCC2(C)CCC3(C)C(=CC(=O)[C@@H]4C5(C)CC[C@H](O[C@H]6O[C@H](C(=O)O)C(O)C(O)[C@H]6O[C@@H]6O[C@H](C(=O)O)C(O)C(O)C6O)C(C)(C)[C@@H]5CCC43C)[C@@H]2C1 (stereo partly specified)	x	9%	x	x	x
COC(=O)c1cc(C(=O)OC)cc(N2C(=O)CC(NNC(=O)c3ccccc3Br)C2=O)c1 (stereo unspecified)	19%	-2%	0%	-18%	18%
CCC(=O)O[C@@](Cc1ccccc1)(c1ccccc1)[C@H](C)CN(C)C	x	-2%[157 µM]	x	x	x
CCOc1cc(CNc2ccc(N3CCCC3)cc2)cc(Cl)c1OC	8%	u	-5%	u	20µM*
c1ccc(OCCN2CCOCC2)cc1	-3%	-10%	-9%	1%	14µM*
Cc1ccc(C)c(N2CCN(C(=O)c3cc(C)nc4c3c(C)nn4-c3cccc(F)c3)CC2)c1	x	-4%	x	x	x
Cc1ccccc1-c1nc2ccccc2c(=O)n1/N=C/c1ccc([N+](=O)[O-])cc1	x	-3%	x	7%	2%
CCN(CC)C(=O)c1ccc(NC(=O)c2cccc(F)c2)cc1	-12%	-9%	28µM*	4%	-8%
COc1ccc(-c2cc3ncc(-c4ccccc4)c(N)n3n2)cc1	-2%	-6%	16µM*	-26%	-4%
COc1ccc(NC(=O)CC2C(=O)N(c3ccccc3)C(=O)N2CCc2sccc2C)cc1 (stereo unspecified)	x	0%	x	x	x
CC(=O)Oc1cccc2c1C(=O)C1CC=CC(OC(C)=O)C1C2=O (stereo unspecified)	x	1%	x	u	32µM*
CCOC(=O)C1CCCN(C2CC(=O)N(c3ccc(C)cc3)C2=O)C1 (stereo unspecified)	-52%	0%	-8%	u	5%
COc1cccc(C2CC(=O)N3CN(c4ccccc4F)CSC3=C2C#N)c1 (stereo unspecified)	4%	3.5µM*	10%	-18%	5%
Cc1ccc(C(=O)O/N=C(\N)c2ccccn2)c(C)c1	-58%	u	6.3µM*	35µM*	20%
CCOc1cccc(C(=O)Nc2cc(-c3nn4c(C)nnc4s3)ccc2C)c1	-33%	-5%	-5%	18%	-1%
COC(=O)C1=C(C(=O)OC)[C@@H]2Nc3ccccc3[C@@]23C[C@@H](C(=O)OC)N(S(=O)(=O)c2c(C)noc2C)C3=N1	x	x	-6%[11.5 µM]	x	x
COc1ccc(-c2n[nH]c(=S)n2-c2ccc(C)cc2C)cc1	9%	18µM*	-2%	7%	62%
COc1ccc(-c2nc3ccccc3c(=O)o2)cc1	-5%	2%	18µM*	u	-27%
CCOC(=O)C1CCN(c2ccc(-c3cccs3)nn2)CC1	-9%	u	14µM*	u	1%
COc1ccc(-n2cc(C(=O)O)c3ccccc3c2=O)cc1	-2%	3%	1%	1%	-2%
CCN(CC)c1ccc(NC(=O)CN(C)Cc2cccs2)cc1	-11%	-12%	-5%	-12%	13µM*
C=CC[C@@H]1/C=C(\C)C[C@H](C)C[C@H](OC)[C@H]2O[C@@](O)(C(=O)C(=O)N3CCCC[C@H]3C(=O)O[C@H](/C(C)=C/[C@@H]3CC[C@@H](O)[C@H](OC)C3)[C@H](C)[C@@H](O)CC1=O)[C@H](C)C[C@@H]2OC	x	-4%	x	x	x
COc1cc(C(=O)N(Cc2ccc(F)cc2)Cc2ccco2)cc(OC)c1OC	x	1%	x	x	x
N/C(=N\OC(=O)c1ccc2c(c1)OCO2)c1ccncc1	-1%	-4%	25µM*	-19%	-9%
SMILES	NS1 function inh	Tb PYK inh	LmPK inh	RE007 growth inh	AMA1 RON2 block
CCCC[C@@H]1CNC(=S)N1CCC12CC3CC(CC(C3)C1)C2	1%	-16%	2%	10%	13%
CCOC(=O)c1c(C)oc2c1c(CN1CCN(C(=O)OCC)CC1)c(O)c1ccccc12	-43%	-11%	1%	-16%	u
O=C1Nc2ccccc2/C1=C/c1ccc([N+](=O)[O-])cc1	-41%	-1%	-2%	10%	1%
CCN(CC)CCOC(=O)c1ccc(N/C=C(/C#N)c2nc(-c3ccc(OC)c(OC)c3)cs2)cc1	-66%	-6%	0%	8%	28µM*
O=C1C(Nc2ccc(O)cc2)=C/C(=N/S(=O)(=O)c2cccs2)c2ccccc21	x	-23%	u	-30%	25µM*
CCOC(=O)c1ccc(N2C(=O)CC(N3CCOCC3)C2=O)cc1 (stereo unspecified)	-96%	4%	-4%	35µM*	-8%
CCCCc1cc2c(cn1)C(=O)C(C)(OC(C)=O)C(=O)C2 (stereo unspecified)	x	x	-7%[11.5 µM]	x	x
CC(=O)O[C@H]1C[C@@H]2CC[C@@H]3[C@H](CC[C@]4(C)[C@H](OC(C)=O)[C@@H](N5CC[N+](C)(C)CC5)C[C@@H]34)[C@@]2(C)C[C@@H]1N1CC[N+](C)(C)CC1	x	-8%	x	x	x
CCOC(=O)Nc1ccc(C)cc1NC(=O)OCC	-3%	4%	-4%	-23%	0%
CN(C)C1C(=O)C(C(N)=O)=C(O)[C@@]2(O)C(=O)C3=C(O)c4c(O)ccc(Cl)c4[C@@H](O)C3C[C@@H]12 (stereo partly specified)	19%	x	x	x	x
Cn1cccc1/C=N/N1CCN(Cc2cccc3ccccc23)CC1	1%	u	-8%	-5%	20µM*
O=C(C1CCN(C2CC(=O)N(c3cccc(Cl)c3)C2=O)CC1)N1CCCC1 (stereo unspecified)	-167%	4%	-1%	13µM*	-3%
Cc1cccc(-c2n[nH]c(=S)n2Cc2ccccc2)c1	-24%	u	18µM*	7%	0%
CC1(C)O[C@@H]2C[C@H]3[C@@H]4CCC5=CC(=O)C=C[C@]5(C)[C@H]4C(O)C[C@]3(C)[C@]2(C(=O)CO)O1 (stereo partly specified)	x	-8%	x	x	x
O=C(Nc1ccccc1C(=O)NC1CCCCC1)c1ccco1	9%	-13%	1%	33%	3%
N[C@H]1[C@@H](C(=O)O)[C@H]2C=C[C@H]1C2	-12%	x	x	x	x
c1ccc2c(c1)nnn1c3ccccc3nc21	-103%	x	10µM*	x	x
O=C(CCN1CCCCC1)c1ccc2c(c1)OCO2	-11%	-6%	2%	7.9µM*	-3%
NC(=S)Cc1nc2n(n1)Cc1ccccc1-2	1%	-4%	-2%	2%	61%
CCOC(=O)c1c(NS(=O)(=O)c2ccc(Br)cc2)sc2c1CCC2	x	28µM*	x	9%	6%
Cc1ccc(C)c(N=Cc2cc3c(cc2[N+](=O)[O-])OCO3)c1	x	-3%	-5%	-4%	1%
O=C1c2ccccc2C(=O)c2c1cccc2N1CCCC1	-13%	-17%	-13%	x	13µM*
